A selection: hits, their analogues and other compounds. The true share with any hit is near 11%.
ALDH1A1 block = qHTS Assay for Inhibitors of Aldehyde Dehydrogenase 1 (ALDH1A1); Aldehyde dehydrogenase 1A1 (Homo sapiens), P00352; hit rate 7.3% among 220,000; Potency, µM (series often up to 75.3 µM), usual class: inhibitors; Purified ALDH1A1, NADH fluorescence, propionaldehyde substrate; active = well fitted inhibition curve with a large enough effect, not every such curve was filed as active; inconclusive = small, poorly fitted or top-dose-only effect, or another doubt; inactive = no such curve, though single readings can be large or run the other way
Target sequence (P00352 whole entry, looked up): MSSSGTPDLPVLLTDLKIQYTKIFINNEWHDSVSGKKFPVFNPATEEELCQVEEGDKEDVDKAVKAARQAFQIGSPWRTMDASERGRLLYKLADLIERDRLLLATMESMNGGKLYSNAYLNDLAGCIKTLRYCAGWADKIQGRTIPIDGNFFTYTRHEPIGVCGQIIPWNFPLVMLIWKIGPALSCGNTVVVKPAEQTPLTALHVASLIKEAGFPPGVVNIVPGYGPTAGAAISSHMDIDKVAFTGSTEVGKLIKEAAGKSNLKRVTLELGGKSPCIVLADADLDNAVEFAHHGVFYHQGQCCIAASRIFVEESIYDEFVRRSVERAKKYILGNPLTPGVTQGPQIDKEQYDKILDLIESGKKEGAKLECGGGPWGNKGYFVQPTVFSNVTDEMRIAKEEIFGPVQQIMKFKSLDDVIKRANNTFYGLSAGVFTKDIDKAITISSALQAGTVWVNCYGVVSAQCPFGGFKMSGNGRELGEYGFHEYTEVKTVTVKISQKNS
IMPase Li cell = qHTS Assay for Identifying the Cell-Membrane Permeable IMPase Inhibitors: Potentiation with Lithium. hit rate 0.35% among 210,000. AID 1457, 2008. Potency, µM (titrated, usually from 59.4 µM), usual class: inhibitors. CHO-M1 cells, IP1 TR-FRET (IP-One), carbachol + lithium;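 also: IP1 builds up when IMPase is blocked and the TR-FRET signal falls; nearly all actives have a fitted effect of over 50% in size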
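Lithium-sensitised IP1 accumulation assay; M1-expressing CHO cells treated 30 min at 37C with compound. Competitive antibody detection by time-resolved FRET followed a 10 min room-temperature lysis step.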
PNC assembly inh = High Content Assay for Compounds that inhibit the Assembly of the Perinucleolar Compartment; hit rate 3.1% among 140,000; AID 2417, 2010; PC3M PTB-GFP, PNC prevalence imaging, 16 h; hits give low values; activity change (PNC), negative = inhibition, % at 10 µM;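 active = readout at or below -70, meaning at least 70% loss of cells showing the perinucleolar compartment, a nuclear body marking cancer cells; inconclusive = readout between -30 and a set limit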
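Compounds are pinned in duplicate onto adhered PC3M cells stably expressing GFP-tagged PTB and incubated 16 h at 37 C. Cells are then fixed, nuclei stained with Hoechst, and PNC-positive cells counted.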
HPGD inh = qHTS Assay for Inhibitors of HPGD (15-Hydroxyprostaglandin Dehydrogenase); purified HPGD, NADH fluorescence kinetic, PGE2 substrate; Potency, µM, most hits filed as inhibitors; hit rate 4.3% among 150,000; active = well fitted inhibition curve with a large enough effect, not every such curve was filed as active; inconclusive = small, poorly fitted or top-dose-only effect, or another doubt; inactive = no such curve, though single readings can be large or run the other way
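NADH formation kinetics: reaction with 30 uM PGE2 and 1 mM NAD+ (final), 20 nM enzyme, Tris-HCl pH 8 with Tween 20, after 15 min compound preincubation at room temperature. Fluorescence change, last versus first of five reads.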
ALOX12 inhib = qHTS Assay for Inhibitors of 12-hLO (12-human lipoxygenase). Polyunsaturated fatty acid lipoxygenase ALOX12 (Homo sapiens), P18054. purified 12-hLO, xylenol orange hydroperoxide absorbance. Potency, µM (highest dose often 57.1 µM), hits mostly inhibitors. hit rate 0.12% among 150,000. AID 1452, 2008; also: nearly all actives have a fitted effect of over 55% in size
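Hydroperoxide formation by human 12-lipoxygenase from 40 uM arachidonic acid was followed colorimetrically via ferric-xylenol orange complex, using the 573/405 nm absorbance ratio. Enzyme concentration was 150 nM, with 30 min reaction at room temperature.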
IMPase inh = qHTS Assay for Identifying the Cell-Membrane Permeable IMPase Inhibitors | 120,000 tested, under 10 active | Inositol monophosphatase 1 (Rattus norvegicus), P97697 | CHO-M1 cells, IP1 accumulation, HTRF TR-FRET ratio | inhibition (IP1 accumulation), % at 46.1 µM | AID 901, 2007; active = well fitted curve in the direction sought with a large enough effect in the signal ratio, not every such curve was filed as active; inconclusive = small, poorly fitted or top-dose-only effect, or a change in a side signal; inactive = no such curve, though single readings can be large or run the other way; the % refers to the signal ratio;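 also: cells stimulated with carbachol in lithium chloride buffer; higher means more IMPase inhibition seen as more IP1 and lower FRET ratio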
Target sequence (P97697 whole entry, looked up): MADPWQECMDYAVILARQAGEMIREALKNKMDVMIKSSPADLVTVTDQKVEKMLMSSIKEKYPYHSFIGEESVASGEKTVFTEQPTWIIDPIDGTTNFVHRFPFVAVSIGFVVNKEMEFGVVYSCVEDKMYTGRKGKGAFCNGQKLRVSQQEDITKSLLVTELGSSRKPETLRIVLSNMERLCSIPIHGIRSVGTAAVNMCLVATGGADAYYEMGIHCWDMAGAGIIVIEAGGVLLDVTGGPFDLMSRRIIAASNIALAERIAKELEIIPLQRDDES
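The IP-One HTRF competitive assay in carbachol-stimulated CHO-M1 cells quantifies cellular IP1. Compounds spanned up to 46 uM final, and activity is expressed as AC50 from concentration-response fits of the ratio and donor data.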
Hits are given with their value; n = inactive; u = inconclusive; x = no result given; [ ] = another dose, or the depositor's remark. Unless noted, calls follow the shape of the dose curve; as a rule, active = well fitted curve in the direction sought with a large enough effect; inconclusive = small, poorly fitted or top-dose-only effect, or another doubt; inactive = no such curve, though single readings can be large; an effect the other way counts as inactive or inconclusive.

SMILES	ALDH1A1 block	IMPase Li cell	PNC assembly inh	HPGD inh	ALOX12 inhib	IMPase inh
COc1ccc(NC(=O)CCCC2CCCCC2)cc1S(=O)(=O)N1CCCCC1	u	n	u	n	n	x
CCCC(NC(=O)CCl)c1ccccc1 (stereo unspecified)	n	x	n	x	n	n
O=S(=O)(c1ccc(NC(=S)NN=C(Cc2ccccc2)Cc2ccccc2)cc1)N1CCOCC1	17.8µM	n	x	x	x	x
CCN(CC)C(=O)c1ccc(-c2ccccc2)cc1	u	n	n	0.63µM	n	x
CC(=O)Nc1ccc(NC(=O)CCNS(=O)(=O)c2cccc3nsnc23)cc1	13µM	n	x	x	x	x
O=C(O)c1cccc(N2C(=O)C3CC=CCC3C2=O)c1 (stereo unspecified)	n	n	-100	n	n	n
CCCCCCCC1=Cc2ccccc2C(CC(=O)c2ccccc2)N1C(=O)OC (stereo unspecified)	n[13.5 µM]	n	x	n	n[11.4 µM]	x
Fc1ccccc1CSc1ncn[nH]1	n	n	-100.0	n	n	n
CCOC(=O)C1C(=O)C=C(c2cccc(NS(C)(=O)=O)c2)CC1c1ccco1 (stereo unspecified)	20µM	n	n	n	n	n
Oc1cc2c(cc1O)[C@@H]1c3ccc(O)c(O)c3OC[C@]1(O)C2	n	n	x	11µM	x	x
Cc1ccc(-n2cc(C(=O)c3ccccc3O)cn2)cc1	u	n	n	u	n	n
C=CCNC(=O)NC(=O)COC(=O)/C(C#N)=C/c1ccc(OC)cc1	25µM	n	x	x	x	x
CC1=CC(C)(C)Nc2ccc(OC(=O)c3ccco3)cc21	n	n	n	n	n	n
Cc1ccc(C(=O)N2CCC(C)CC2)cc1C	11µM	n	n	0.79µM	n	n[0.0738 µM]
Cc1ccc(C2C(C(=O)c3ccco3)=C(O)C(=O)N2c2nnc(C)s2)cc1 (stereo unspecified)	n	10µM	u	n	n	u
Cc1ccc2cc(C)c(SCC(=O)NCc3ccco3)nc2c1	14µM	n	x	x	x	x
CCN1C(=O)[C@H]2[C@H]3[C@H](O)[C@H](O)C/C(=N/OC[C@@H](C)[C@H](OCc4ccccc4)C(C)C)[C@@H]3CC[C@@H]2C1=O	n[13.5 µM]	x	x	x	x	x
CC(=O)c1cc(F)c(N2CCN(CCC#N)CC2)cc1C	28µM	n	n	n	n	n
CCOC(=O)c1ccc(N)cc1	n	n	x	n	n	n
Oc1c(N=NC(=S)Nc2ccccc2F)c2ccccc2n1Cc1ccccc1Cl	u	n	x	x	x	x
N#CCCN(C(=O)COc1ccc(F)cc1Br)c1ccccc1F	18µM	n	x	x	x	x
CCn1ncc(NC(=S)Nc2ccc(OC)c(OC)c2)c1C(N)=O	u	n	x	x	x	x
C[C@@H]1CCCC(CC(=O)O)(CC(=O)O)C1	n[13.5 µM]	n	x	n	n[11.4 µM]	x
O=C(c1ccco1)N1c2ccccc2Sc2ccccc21	u	n	n	n	n	n
Cc1ccc(NC(=O)C2C(c3ccccc3)C2(Cl)Cl)c(C)c1 (stereo unspecified)	n	n	n	28µM	n	n
SMILES	ALDH1A1 block	IMPase Li cell	PNC assembly inh	HPGD inh	ALOX12 inhib	IMPase inh
CCOC(=O)CNC(=O)O[C@H]1C(=O)c2ccc(OC)cc2O[C@@H]1c1ccc2c(c1)OCO2	n	n	x	n	x	x
O=C(O)C1CCN(S(=O)(=O)c2ccc(Oc3ccccc3)cc2)CC1	n	n	-83	n	n	n
FC(F)(F)c1cc(CN2CC3(CCNCC3)C2)cc(C(F)(F)F)c1	n	n	x	n	n	x
Fc1ccc(-c2cc(C(F)(F)F)nc(NCc3cccs3)n2)cc1	u	n	-113.4	n	n	x
C=CC[C@@H]1C=C[C@@H](O/N=C(/C)CCC(=O)OC[C@@H]2O[C@H](c3ccccc3)C=C[C@@H]2Oc2ccc(OC)cc2)[C@@H](CO)O1	n[13.5 µM]	x	x	x	x	x
O=C(c1cc2nc(-c3ccc(F)cc3)cc(C(F)(F)F)n2n1)N1CCCC1	n	n	n	3.5µM	n	n
O=C(O)CCC/C=C\C[C@@H]1C(/C=C/[C@@H](O)COc2cccc(C(F)(F)F)c2)[C@@H](O)C[C@@H]1O (stereo partly specified)	n	n	x	x	x	x
CCOC(=O)c1ccccc1NC(=O)c1ccccc1SC	14.1µM	n	-80.3	n	n	n
COc1c(O)cc(O)cc1O	n	n	x	n	n	x
Cc1ccc(NC(=O)Cn2cnc3c(cnn3C(C)(C)C)c2=O)cc1	n	n	-100	n	n	n
OCCSCc1cc(Cl)cc(Cl)c1O	n[13.5 µM]	n	x	n	n[11.4 µM]	x
COCCNC(=O)c1ccc(C(=O)NCCOC)s1	n	n	n	n	n	n
CCC(=O)Nc1ccc(C(=O)c2ccccc2)cc1	u	n	n	14µM	n	n
CC(C)NC(=O)CSc1nc2ccccc2n1CC(=O)N(C(C)C)C(C)C	n	n	x	x	x	x
CCOC(=O)c1cnc(-c2ccccc2)nc1Oc1ccc(OC)cc1	11µM	n	x	x	x	x
CCCCCOc1ccc(Br)cc1/C(C)=N/NC1=NCCN1	n	n	-88.5	n	n	u
COC(=O)CN1C(=O)C2(OCCCO2)c2ccccc21	n	n	n	n	n	n
COc1ccc(NC(=O)COc2ccc(S(=O)(=O)NC3CCCCC3)cc2)cc1OC	x	x	x	x	x	n
CCOc1ccc(C2CC(=O)n3nc(-c4ccc(C)cc4)nc3S2)cc1OC (stereo unspecified)	x	x	x	x	x	n
COC(=O)[C@@H](NC(=O)NCc1ccco1)C(C)C	10µM	n	n	n	n	n
NCC1O[C@H](O[C@@H]2C(O)[C@H](O[C@H]3OC(CO)C(O)C(N)C3O)[C@@H](N)C[C@H]2N)[C@@H](N)CC1O (stereo partly specified)	n	n	x	n	n	x
CCOC(=O)CC(CC(C)=O)C(=O)OCC (stereo unspecified)	n	n	x	n	x	x
O=C(O)CCC(=O)N1CCN(c2nc(-c3ccccc3Cl)c3cc(Br)ccc3n2)CC1	u	14µM	n	n	n	u
COc1ccc(CCC(C)NC2C3CC4CC(C3)CC2C4)cc1 (stereo unspecified)	n	n	-108	n	n	n
O=[N+]([O-])c1ccc2ncccc2c1CCc1c([N+](=O)[O-])ccc2ncccc12	n[13.5 µM]	n	x	n	n[11.4 µM]	x
CCOc1ccc(-n2cccc2C=O)cc1	u	n	n	n	n	n
Cc1cc(O)c(C=O)c2c1C(=O)Oc1c(C)c(O)c3c(c1O2)C(O)OC3=O (stereo unspecified)	u	n	x	10µM	u	x
N#CCc1ccc(C(=O)c2ccccc2F)s1	n	n	n	20µM	n	n[1.84 µM]
Cn1c(=O)c2c(SCc3cccnc3)nc(C3CC3)nc2n(C)c1=O	n	n	n	n	n	n

Screening results: PubChem, National Center for Advancing Translational Sciences (NCATS)
